Source: PubChem BioAssay (National Center for Advancing Translational Sciences (NCATS))
Shown are actives, neighbours in structure and some others; about 0.47% of the full set was active somewhere.
UDG counterscr = counter-screen for AID inhibitors: uracil-DNA glycosylase inhibition | FRET deamination/UDG coupled assay, UDG read, 4 h | Potency, µM (doses to about 115 µM), usual class: inhibitors | hit rate 0.14% among 91,000; also: nearly all actives have a fitted effect of over 65% in size
AID inh = blocks human AID cytidine deaminase activity; Q9GZX7; AID deamination FRET fluorescence, UDG-coupled, 4 h; Potency, µM (top dose mostly 115 µM), most hits filed as inhibitors; hit rate 0.32% among 91,000; also: nearly all actives have a fitted effect of over 25% in size
Target sequence (Q9GZX7 whole entry, looked up): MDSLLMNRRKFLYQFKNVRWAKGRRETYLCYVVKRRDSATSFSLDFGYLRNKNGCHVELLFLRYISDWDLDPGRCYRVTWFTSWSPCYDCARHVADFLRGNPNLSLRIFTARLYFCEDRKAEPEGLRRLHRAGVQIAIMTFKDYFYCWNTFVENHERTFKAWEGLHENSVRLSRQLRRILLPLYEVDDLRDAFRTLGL
Of the large screens only hits and unclear results are named; the others gave an inactive call; ! = a repeat was not active. Calls follow the shape of the dose curve; as a rule, active = well fitted curve in the direction sought with a large enough effect; inconclusive = small, poorly fitted or top-dose-only effect, or another doubt; inactive = no such curve, though single readings can be large; an effect the other way counts as inactive or inconclusive.

CCOc1ccc(-c2nn(-c3ccccc3)cc2C2NC(=O)NC(C)=C2C(=O)OC(C)C)cc1 (centres undefined)	UDG counterscr inconclusive, AID inh 45µM
CCOC(=O)c1cccc(NC(=O)c2oc3c(c2C)-c2[nH]ncc2CC3)c1	AID inh inconclusive
Cn1c(SCc2ccc(F)cc2)nc2ccc(C(=O)NCc3ccc(Cl)cc3)cc21	AID inh inconclusive
CCOc1ccccc1OCCCCn1c(-c2ccc(Cl)cc2)nc2ccccc2c1=O	AID inh 32µM
CCc1ccc(NC(=O)c2sc3ncnc(N(C)C4CCCCC4)c3c2C)cc1	UDG counterscr 79µM
O=S(=O)(Cc1ccccc1)c1ccc2ccccc2c1	none
CCOC(=O)C1=C(C)NC(=O)NC1c1cn(-c2ccccc2)nc1-c1ccc(OCC)cc1 (centres undefined)	AID inh inconclusive
COc1ccc(NC(=O)CCS(=O)(=O)c2nc(-c3cccs3)cc(C(F)(F)F)n2)cc1	none
O=C(CC1N=C2c3ccccc3N=C(SCc3ccccc3F)N2C1=O)NCCc1ccccc1 (centres undefined)	UDG counterscr inconclusive, AID inh 35µM
O=C(CCC(=O)NC12CC3CC(CC(C3)C1)C2)Nc1cccnc1	none
O=C(CSc1cccc2cccnc12)NNC(=O)C(c1ccccc1)c1ccccc1	none
COc1cccc(NC(=O)CSc2nc3c([nH]c4ccccc43)c(=O)n2-c2cccc(Cl)c2)c1	none
CCc1ccc(S(=O)(=O)c2nnn3c2nc(N2CCC(C(N)=O)CC2)c2cc(Cl)ccc23)cc1	AID inh 25µM
Cc1ccc(NC(=O)/C(C#N)=C\c2ccc(Cl)cc2Cl)cc1C	none
COc1ccc2c(c1)CCc1sc(NC(=O)c3cccc(Br)c3)nc1-2	none
COc1ccccc1Nc1nn2c(=O)c3ccc(C(=O)NCCCOC(C)C)cc3nc2s1	none
CCOc1ccccc1OCCCn1c(-c2ccc(Cl)cc2)nc2ccccc2c1=O	none
COc1ccc(Cl)cc1NC(=O)C1CCN(c2nccnc2Oc2ccccc2C)CC1	UDG counterscr 89µM
COc1ccc(OC)c(C2C(C(=O)Nc3ccc(C)cc3C)=C(C)Nc3c(C(=O)Nc4ccc(F)cc4)cnn32)c1 (centres undefined)	AID inh inconclusive
O=C(Nc1cccc2cccnc12)C(c1ccccc1)c1ccccc1	UDG counterscr 89µM
COc1ccccc1NC(=O)C1CCN(c2nccnc2Sc2ccc(C)cc2)CC1	UDG counterscr inconclusive
CN(C)CCN(Cc1ccc(F)cc1)C(=O)Nc1cccc2ccccc12	none
O=C(/C=C/c1cccc(Br)c1)c1ccc2ccccc2c1	none
CNCc1ccc(OCc2ccccc2Cl)c(OC)c1	none
N#Cc1ccc(COC(=O)c2ccccc2-c2ccccc2C#N)cc1	none
COc1ccc(N(C(=O)c2ccccc2C)S(=O)(=O)c2ccc(C)cc2)cc1	UDG counterscr 79µM, AID inh inconclusive
Cc1ccc(C)c(CSc2ccc3nnc(CCNS(=O)(=O)c4ccccc4)n3n2)c1	AID inh inconclusive
CCOc1ccc(-c2nn(-c3ccccc3)cc2C2NC(=O)NC(C)=C2C(=O)OC(C)C)cc1C (centres undefined)	UDG counterscr inconclusive, AID inh 45µM!
CCCCCCc1ccc(-c2ccc(/C=C/C(=O)O)cc2)nc1	none
CCN(CC)C(=O)c1sc2c(c1C)c(=O)n(-c1ccc(C)c(C)c1)c(=O)n2Cc1cc(=O)n2ccccc2n1	none
COc1ccc(-c2nn(C)c3sc(C(=O)N4CCN(c5cccc(Cl)c5)CC4)cc23)cc1OC	UDG counterscr inconclusive, AID inh 79µM
CCN(CC)C(=O)c1sc2c(c1C)c(=O)n(-c1ccc(Cl)c(Cl)c1)c(=O)n2Cc1cc(=O)n2ccccc2n1	UDG counterscr inconclusive, AID inh 89µM
O=C(Nc1ccccc1F)C12CC3CC(CC(C3)C1)C2	none
C=C(C)[C@@H]1CCC2(COC(C)=O)CC[C@]3(C)C(CCC4[C@@]5(C)CCC(=O)C(C)(C)C5CC[C@]43C)C12 (some centres undefined)	none
COc1cc(OC)c(N(C)C(=O)c2nn(C)c3c2CSc2ccccc2-3)cc1Cl	AID inh 45µM
O=C(CSc1nc(C2CC2)nc2ccccc12)NCc1ccccc1	none
CCNC(=O)CSc1cc(C)c2cc(C)cc(C)c2n1	none
N#Cc1ccc(CNc2ccccc2Cl)cc1	none
CC(=O)N1CCc2c(sc3nc(SCC(C)C)n(-c4ccc(C)c(Cl)c4)c(=O)c23)C1	UDG counterscr 79µM, AID inh 25µM
Cc1ccc(C)c(C(=O)CSc2cccc3cccnc23)c1	AID inh 35µM
O=S(=O)(c1ccc2oc3ccc(S(=O)(=O)N4CCOCC4)cc3c2c1)N1CCOCC1	none
Nc1nccnc1C(=O)Nc1cccc(OCc2cccnc2)c1	none
COc1ccc(NC(=O)CSc2nc3ccsc3c(=O)n2-c2ccccc2)cc1	none
N#Cc1nc(COc2ccc(Cl)cc2Cl)oc1NCc1ccco1	none
COc1ccc(Br)cc1CNC(=O)c1cnc2sc(N3CCCCCC3)nn2c1=O	AID inh 18µM
Cc1nc(-c2ccc(F)cc2)sc1CCNC(=O)c1cccs1	UDG counterscr 79µM, AID inh inconclusive
N#Cc1ccccc1OCC(=O)NC12CC3CC(CC(C3)C1)C2	none
COc1ccc(C(=O)Nc2nc3c(s2)CCc2cc(OC)ccc2-3)cc1	UDG counterscr 79µM
CCN1c2ccccc2-n2cccc2C12CCN(C(=O)Nc1ccccc1Br)CC2	none
COc1ccc(-c2nc(C)c(CCNC(=O)c3cccs3)s2)cc1OC	none
CCCN(CCC)CC(O)Cn1cc(/C=C/C(=O)c2ccc(Br)cc2)c2ccccc21 (centres undefined)	none
Cc1nc2cc(NC(=O)COc3cccc(Br)c3)ccc2o1	none
CC(C)(C)c1ccc(C2Sc3ccccc3NC3=C2C(=O)c2ccccc23)cc1 (centres undefined)	UDG counterscr 89µM
COc1cccc(C(=O)Nc2ccc3oc(-c4cccc(Br)c4)nc3c2)c1	none
O=C(OC1CCOC1=O)c1ccc([N+](=O)[O-])cc1Cl (centres undefined)	none
CCOc1ccc(CNC(=O)c2sc3ncnc(N(C)C4CCCCC4)c3c2C)cc1	AID inh inconclusive
O=C(c1cn[nH]c1-c1ccc(F)cc1)N1CCCCCC1	none
O=C1c2c(O)ccc(O)c2C(=O)c2c(NCCNCCO)ccc(NCCNCCO)c21	UDG counterscr 40µM, AID inh 10µM
COc1ccccc1Cc1nc2ccccc2nc1SCC(=O)N1CCCCC1	UDG counterscr 89µM, AID inh inconclusive
O=S(=O)(NCCc1nnc2ccc(SCc3cccc(Cl)c3)nn12)c1ccccc1	AID inh 40µM
Cc1ncsc1C(=O)N1CCCC1Cc1c(F)cccc1Cl (centres undefined)	none
COc1ccccc1C(=O)Nc1ccc(C(=O)OCc2cc(=O)n3nc(C4CC4)sc3n2)cc1	none
O=C(CSc1nc2ccccc2o1)N1CCN(C(=O)C2CC2)CC1	none
CC(C)(Sc1ccc(CCN(CCCCC2CCCCC2)C(=O)NC2CCCCC2)cc1)C(=O)O	AID inh 89µM
Oc1ccc(C2N3CC4(c5ccccc5)CN2CC(c2ccccc2)(C3)C4O)cc1 (centres undefined)	none
COc1ccc(OC)c(C2C(C(=O)Nc3ccccc3OC)=C(C)Nc3c(C(=O)Nc4ccc(F)cc4)cnn32)c1 (centres undefined)	AID inh 18µM
Clc1ccc(-c2noc3ncnc(NCCc4ccccc4)c23)cc1	AID inh 25µM
O=C(NCCc1ccc(Cl)cc1)C1CC2CCC(C1)C21SCCS1 (centres undefined)	none
COc1cccc(CNC(=O)c2oc3c(c2C)-c2nn(Cc4cccc(Cl)c4)cc2CC3)c1	AID inh inconclusive
